Gal4-VP16 FLuc: counter-screen for ROR gamma inhibitors: Gal4-VP16 reporter. Drosophila S2 Gal4-VP16 UAS-luciferase, luminescence, 20 h. Potency, µM (top dose mostly 53.6 µM), without a hit: at the highest dose activity, negative = inhibition, usual class: inhibitors. 310,000 compounds, 3.5% hits. AID 2546;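 note: Gal4-VP16 expression switched on by copper sulfate through the metallothionein promoter; % is set by controls: 0 for no effect and ±100 for the full control effect; nearly all actives have a fitted effect of over 50% in size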
GLP1R ag: GLP-1 receptor (human) agonism; Potency, µM (doses to about 45.6 µM), without a hit: top-dose activation, actives largely listed as activators; 380,000 compounds, 0.007% hits; P43220; HEK293 GLP-1R CRE-luciferase, luminescence, 4-6 h; cells express a hypersensitive GLP-1R form; AID 624172; note: % of control where 0% means no effect
GLP1R inv ag: inverse agonists of human GLP-1 receptor. Potency, µM (series often up to 38.3 µM), inactives show at the highest dose activity change, negative = inhibition, hits mostly inhibitors. HEK293 GLP-1R CRE-luciferase, luminescence, 24 h; GLP-1R form is constitutively active. AID 624417. 410,000 compounds, 1.6% hits. P43220; note: % is set by controls: 0 for no effect and ±100 for the full control effect; nearly all actives have a fitted effect of over 55% in size
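Luminescence readout: a drop in cAMP-driven luciferase signal flags inverse agonism at a constitutively active GLP-1R stably expressed in HEK293. Compound exposure lasted 24 hr at 37 deg C, 5% CO2.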
HEK293 tox: cytotoxic in the GLP-1 receptor inverse agonist counter-screen; HEK293 cAMP-luciferase reporter cells, luminescence, 24 h; Potency, µM (doses to about 38.3 µM), without a hit: at the top dose activity change, negative = inhibition, actives largely listed as inhibitors; 410,000 compounds, 0.13% hits; AID 624418;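 note: loss of luciferase light is scored as toxicity; % is set by controls: 0 for no effect and ±100 for the full control effect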
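Luminescence readout: signal drop marks cytotoxicity. Plated cells grew 12 h at 37 °C, 5% CO2, received 23 nL compound for 24 h, then got luciferase reagent, read after 12 min at RT.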
RORgamma inh: ROR gamma (mouse) transcription inhibition | P51450 | Drosophila S2 Gal4-RORgamma UAS-luciferase reporter, 20 h | Potency, µM (highest dose often 53.6 µM), without a hit: at the top dose activity change, negative = inhibition, actives largely listed as inhibitors | 310,000 compounds, 5.4% hits | AID 2551; note: % is set by controls: 0 for no effect and ±100 for the full control effect; nearly all actives have a fitted effect of over 60% in size
Target sequence (P51450 whole entry, looked up, the tested form may be a part): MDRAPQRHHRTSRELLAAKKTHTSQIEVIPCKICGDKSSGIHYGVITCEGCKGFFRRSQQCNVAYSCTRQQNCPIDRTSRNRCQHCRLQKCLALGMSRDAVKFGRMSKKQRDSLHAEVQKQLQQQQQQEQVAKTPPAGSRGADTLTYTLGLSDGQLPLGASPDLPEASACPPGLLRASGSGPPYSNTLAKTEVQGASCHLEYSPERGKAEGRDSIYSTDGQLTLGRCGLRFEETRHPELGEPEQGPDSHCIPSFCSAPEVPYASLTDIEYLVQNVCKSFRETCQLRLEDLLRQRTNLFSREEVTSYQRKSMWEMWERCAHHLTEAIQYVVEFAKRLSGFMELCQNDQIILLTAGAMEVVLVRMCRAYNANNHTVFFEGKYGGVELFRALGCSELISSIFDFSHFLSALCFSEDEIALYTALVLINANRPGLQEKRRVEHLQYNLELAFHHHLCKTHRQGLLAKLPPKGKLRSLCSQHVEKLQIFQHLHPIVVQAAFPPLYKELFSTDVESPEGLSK
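Luciferase reporter read in Schneider cells carrying Gal4-RORγ (mouse) and UAS-Photinus luciferase; cells given compound 1 h before 700 uM copper sulfate induction, then incubated 20 h at ambient temperature.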
* marks the source's active call; other numbers are inactive results. The list is not random: actives were taken first. Their share in the collection is about 5.9%. Calls come from the whole dose curve; as a rule, active = well fitted curve in the direction sought with a large enough effect; inconclusive = small, poorly fitted or top-dose-only effect, or another doubt; inactive = no such curve, though single readings can be large; an effect the other way counts as inactive or inconclusive. Potency is the fitted concentration of half-maximal effect.

How did O=C(NN1CCCC1)NS(=O)(=O)c1ccc(Cl)cc1 do in these assays?
GLP1R ag: 0%

What do the screens show for `O=C1CSC(=S)N1/N=C/c1cccc(C(F)(F)F)c1`?
Gal4-VP16 FLuc: inconclusive; GLP1R ag: -2%; GLP1R inv ag: 13%; HEK293 tox: -3%; RORgamma inh: 7.9µM*

What do the screens show for `CCOC(=O)CSC1=C(C#N)C(c2ccc(OC)cc2)C2=C(CC(C)(C)CC2=O)N1` (stereo not given)?
Gal4-VP16 FLuc: 20µM*; GLP1R ag: 4%; GLP1R inv ag: inconclusive; HEK293 tox: 135%; RORgamma inh: inconclusive

What do the screens show for `C=C1C(=O)OC(CCCCCCCC)C1C(=O)O` (stereo not given)?
Gal4-VP16 FLuc: -28%; RORgamma inh: 18%

What do the screens show for `COc1cc2nc(SCc3ccc(C(F)(F)F)cc3)n(Cc3cccs3)c(=N)c2cc1OC`?
Gal4-VP16 FLuc: inconclusive; GLP1R ag: -11%; GLP1R inv ag: 6%; HEK293 tox: 8%; RORgamma inh: 13%

How did CN(C)c1ccc(/C=N\NC(=O)c2cccc3cc[nH]c23)cc1 do in these assays?
Gal4-VP16 FLuc: inconclusive; GLP1R ag: 7%; GLP1R inv ag: -32%; HEK293 tox: 1%; RORgamma inh: 7.9µM*

How did C=CCNC(=S)N/N=C/c1ccc(-c2cc(Cl)ccc2Cl)o1 do in these assays?
Gal4-VP16 FLuc: -4%; GLP1R ag: 0%; GLP1R inv ag: -25%; HEK293 tox: -12%; RORgamma inh: 2%

How did Cc1noc(C)c1-c1nc(Nc2ccncc2)c2ccccc2n1 do in these assays?
Gal4-VP16 FLuc: -3%; RORgamma inh: 8.9µM*

How did CCN(C(=O)CCS(=O)(=O)c1cc2[nH]c(=O)c(=O)[nH]c2cc1C)c1ccccc1 do in these assays?
GLP1R inv ag: 4%; HEK293 tox: 6%

How did O=C(N/N=C/c1ccc([N+](=O)[O-])o1)C1CC1 do in these assays?
Gal4-VP16 FLuc: 4%; GLP1R ag: -1%; GLP1R inv ag: 12%; HEK293 tox: -29%; RORgamma inh: 7.9µM*

How did COC(=O)N1C(c2ccccc2)=Cc2ccccc2C1C1(C(=O)OC)CCCC1=O (stereo not given) do in these assays?
Gal4-VP16 FLuc: 29%; RORgamma inh: 20%

How did CC(NC(=O)c1ccc2c(c1)OCO2)c1ccccc1 (stereo not given) do in these assays?
Gal4-VP16 FLuc: -1%; GLP1R ag: 7%; GLP1R inv ag: 0%; HEK293 tox: 1%; RORgamma inh: -26%

Results for Cc1nn(-c2ccc3ccccc3c2)c(=O)c2ccccc12 ?
Gal4-VP16 FLuc: 2%; GLP1R ag: 11%; GLP1R inv ag: inconclusive; HEK293 tox: 1%; RORgamma inh: 1%

Results for Cc1cc(C)c2oc(-c3ccc(C)c(NC(=S)NC(=O)/C=C/c4ccco4)c3)nc2c1 ?
Gal4-VP16 FLuc: 1.4µM*; GLP1R ag: -17%; GLP1R inv ag: inconclusive; HEK293 tox: 9%; RORgamma inh: 0.25µM*

What do the screens show for `Cc1ccc(NC(=O)C(=O)Nc2ccccn2)cc1`?
Gal4-VP16 FLuc: 5.6µM*; GLP1R ag: -15%; GLP1R inv ag: inconclusive; HEK293 tox: 1%; RORgamma inh: 6.3µM*

How did COc1ccccc1/C=C\C(=O)NCC(=O)N/N=C/c1cccc(OC)c1O do in these assays?
Gal4-VP16 FLuc: 7.1µM*; GLP1R ag: -5%; GLP1R inv ag: inconclusive; HEK293 tox: -8%; RORgamma inh: 4.5µM*

How did COc1cc(-c2oc3cc(O)cc(O)c3c(=O)c2O)ccc1O do in these assays?
Gal4-VP16 FLuc: -13%; RORgamma inh: 3%

Results for Cc1csc(Nc2ccccc2C(F)(F)F)n1 ?
Gal4-VP16 FLuc: -3%; GLP1R ag: 4%; GLP1R inv ag: inconclusive; HEK293 tox: -4%; RORgamma inh: -33%

What do the screens show for `CCCCC(=O)N/N=C/c1ccc(-c2ccc([N+](=O)[O-])cc2)o1`?
Gal4-VP16 FLuc: 10%; GLP1R ag: 16%; GLP1R inv ag: -12%; HEK293 tox: 11%; RORgamma inh: inconclusive
